Measurements from PubChem BioAssay AID624481 (The Scripps Research Institute Molecular Screening Center, 2012).
A number with no mark means an inactive call. Calls of active or inactive are those of the source. Rule as the data show it: active = inhibition above about 50%; inactive = the rest.

The compounds below were run against Prolyl endopeptidase-like (Mus musculus) (UniProt Q8C167) (assay: mouse PREPL enzyme inhibition by screening hits – biochemical, gel-based competitive ABPP, fluorescence, HTS hits, PREPL inhibitor project (AID 624481)). Conditions: purified mouse PREPL, at 20 µM, stronger effect = higher value.
Chain of Prolyl endopeptidase-like (Mus musculus) (Q8C167 whole entry, looked up): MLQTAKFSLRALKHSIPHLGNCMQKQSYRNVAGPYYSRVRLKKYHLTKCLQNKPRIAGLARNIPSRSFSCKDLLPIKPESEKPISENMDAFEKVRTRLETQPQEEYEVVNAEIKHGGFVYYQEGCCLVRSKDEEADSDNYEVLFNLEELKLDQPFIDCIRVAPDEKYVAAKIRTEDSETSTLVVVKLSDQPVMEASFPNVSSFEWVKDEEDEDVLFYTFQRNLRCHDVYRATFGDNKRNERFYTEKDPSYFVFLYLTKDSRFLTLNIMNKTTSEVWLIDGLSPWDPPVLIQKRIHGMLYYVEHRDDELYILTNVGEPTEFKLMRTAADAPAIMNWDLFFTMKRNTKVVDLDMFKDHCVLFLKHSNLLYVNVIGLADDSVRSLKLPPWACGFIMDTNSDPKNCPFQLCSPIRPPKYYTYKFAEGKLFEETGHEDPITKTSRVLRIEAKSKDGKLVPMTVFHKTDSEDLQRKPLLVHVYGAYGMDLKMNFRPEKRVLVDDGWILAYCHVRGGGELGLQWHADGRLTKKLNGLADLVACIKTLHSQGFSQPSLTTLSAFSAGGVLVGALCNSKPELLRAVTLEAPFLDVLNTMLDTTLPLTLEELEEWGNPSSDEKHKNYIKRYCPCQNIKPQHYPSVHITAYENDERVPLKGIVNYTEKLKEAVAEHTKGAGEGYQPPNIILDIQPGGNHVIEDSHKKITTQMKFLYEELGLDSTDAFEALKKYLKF

SMILES	inhibition
Clc1ccc(-c2csc(=Nc3cccnc3)n2CCCn2ccnc2)cc1Cl	-41%
O=C(C1=C[C@@H](c2ccc(Br)cc2)C[C@@H](OCc2ccc(CO)cc2)O1)N1CCN(Cc2ccccc2)CC1	-99%
CN1CCc2c(sc3c2C(=O)NC(c2cn(Cc4ccccc4)c4ccccc24)N3)C1 (configuration not stated)	7%
CCc1ccc(Nc2n[n+](-c3ccccc3)c(-c3ccc(N(CC)CC)cc3)s2)cc1	-100%
Cc1ccc(S(=O)(=O)Nc2ccc3c(c2)CC(=O)N([C@H](C)CO)C[C@H](C)[C@H](CN(C)Cc2ccc4c(c2)OCO4)O3)cc1	9%
CC(=O)N1CCN(c2ccc(NCc3ccc(-c4cccc(Cl)c4)o3)cc2)CC1	39%
O=C(C1=C[C@@H](c2ccc(C(F)(F)F)cc2)C[C@@H](OCCCCO)O1)N1CCN(Cc2ccccc2)CC1	-70%
CC(=O)N1CCN(c2ccc(OC[C@H]3CO[C@](Cn4ccnc4)(c4ccc(Cl)cc4Cl)O3)cc2)CC1	-188%
O=C(C1=C[C@@H](c2ccc(C(F)(F)F)cc2)C[C@@H](OCc2ccc(CO)cc2)O1)N1CCN(Cc2ccccc2)CC1	-76%
CN(C)c1nc(-c2ccccn2)nnc1-c1ccccc1	-28%
C#CCOCCOCCOCCNc1nc(N2CCN(C(=O)CCCCCCCCCCNC(=O)Cn3cc(CCCCCN)nn3)CC2)nc(N2CCN(C(=O)CCCCCCCCCCNC(=O)[C@H](CO)n3cc(CCCCCN)nn3)CC2)n1	-38%
NC(=O)[C@H]1CC2(CC(c3cccc(NC(=O)COc4ccc(Cl)cc4)c3)=NO2)CN1C(=O)Cc1ccc([N+](=O)[O-])cc1 (some centres not stated)	-114%
CN(C)c1ccc(C(CNC(=O)COc2ccc(Cl)cc2)N2CCCC2)cc1 (configuration not stated)	-25%
COCCCNC(=O)/C(C#N)=C/c1c(N2CCN(c3ccc(OC)cc3)CC2)nc2c(C)cccn2c1=O	-39%
C[C@H]1CN([C@@H](C)CO)C(=O)Cc2cc(NC(=O)CCN3CCOCC3)ccc2O[C@@H]1CN(C)Cc1ccc(Oc2ccccc2)cc1	-27%
O=S(=O)(c1ccc(-c2csc(=Nc3ccccc3)n2CCCN2CCOCC2)cc1)N1CCOCC1	57% (active)
CCc1ccc(OCC(=O)Nc2ccc(N3CCN(C(=O)c4ccccc4)CC3)cc2)cc1	-73%
Cc1cccc(OCC(=O)Nc2ccc(N3CCN(C(=O)c4ccccc4)CC3)cc2)c1C	-8%
O=C(C1=C[C@@H](c2ccc(Br)cc2)C[C@@H](OCCCCO)O1)N1CCN(Cc2ccc3c(c2)OCO3)CC1	-47%

SMILES	inhibition
C(=NNc1nc2ccccc2[nH]1)c1c[nH]c2ccccc12	36%
CCN(CC)CCNc1ccc(CO)c2sc3ccccc3c(=O)c12	-23%
O=C(Cc1ccc(Cl)cc1)Nc1ccc(N2CCN(C(=O)c3ccco3)CC2)cc1	-61%
Cc1ccc2c(CC(=O)Nc3ccc(N4CCN(C)CC4)cc3C)coc2c1	-3%
CCCCNc1c(-c2ccc(SC(C)CC)cc2)nc2cnccn12 (configuration not stated)	-22%
CC1CCCN(Cc2c(O)ccc3c(=O)c(-c4nc5ccccc5s4)c(N)oc23)C1 (configuration not stated)	3%
COc1cc2[nH]c3c(N4CCN(c5ccccn5)CC4)ncnc3c2cc1OC	1%
Cc1cccc(C2CC(c3ccc(F)cc3)Nc3nc(N)nn32)c1 (configuration not stated)	-26%
C#CCOCCOCCOCCNc1nc(N2CCN(C(=O)CCCCCCCCCCNC(=O)[C@H](CCCCN)n3cc(C)nn3)CC2)nc(N2CCN(C(=O)CCCCCCCCCCNC(=O)[C@H](CCCN=C(N)N)n3cc(C[C@@H](C)CC)nn3)CC2)n1	-58%
CC(C)C[C@@H]1CN=C(N)N1C[C@@H]1CCCN1C[C@@H](C(C)C)N1C[C@@H](Cc2ccccc2)N(CCc2ccc(Cl)c(Cl)c2)C1=N	-72%
Cc1cc(N2CCN(C)CC2)nc2ccc(NC(=O)CCC(=O)N3CCN(c4ccc([N+](=O)[O-])cc4)CC3)cc12	-92%
CN(C)c1ccc(C=NNC(=S)NCc2ccccc2)cc1	-20%
Cc1c(NCc2cc(Cl)cc(Cl)c2O)c(=O)n(-c2ccccc2)n1C	-28%
O=c1[nH]c2ccc(NCc3ccccc3OCc3ccc(Cl)cc3)cc2[nH]1	-43%
Nc1nn(-c2ccccc2)c(N)c1N=Nc1ccccc1	-16%
O=C(COc1ccccc1Cl)Nc1ccc(N2CCN(C(=O)c3ccccc3)CC2)cc1	-61%
O=C1c2c(O)ccc(O)c2C(=O)c2c(NCCNCCO)ccc(NCCNCCO)c21	-46%
COc1ccc(N2CCN(CCC(O)c3ccc4ccccc4c3)CC2)cc1 (configuration not stated)	-79%
